The text below walks through data of the supplement of paper PMC9446081.

SMILES strings stand for the structures. About 220 (0.56%) of roughly 39,000 compounds showed activity. Only a selection was taken, and actives are over-represented in it overall.
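Further: Wild-type cells incubated without shaking, value is the mean of two biological replicates.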

In this test the test system is Escherichia coli K-12 BW25113. Kind of test: relative growth (OD600 normalised to plate interquartile mean) (fraction); higher = less growth inhibition, active = 0.2 or less. As to conditions: 50 µM; LB; incubation time: overnight (16-24 h).
Turning to `CCN1CCN(CC(=O)Nc2ccc(-c3cccc4c(=O)cc(N5CCOCC5)oc34)c3sc4ccccc4c23)CC1`, the relative growth was 0.981 (inactive).
With `C[C@@H](O)[C@H]1C(=O)N2C(C(=O)O)=C(SCCNC=N)C[C@H]12`, the relative growth was 1.01 (inactive).
As to `O=C(/C=C/c1cccc(-c2cn(-c3cccc(C(=O)N4CCC5(CC4)C(=O)NCN5c4ccccc4)c3)nn2)c1)NO`, the relative growth was 0.972 (inactive).
In the case of `COc1cc2c(cc1OC)CN(CCc1ccc(NC(=O)c3cc(OC)c(OC)cc3NC(=O)c3cnc4ccccc4c3)cc1)CC2`, the relative growth is 0.965 (inactive).
Take `COc1ccc(C2=C(N)C(=O)NC2=O)cc1OC`: the relative growth was 0.93 (inactive).
`CN(C)CCC=C1c2ccccc2CCc2ccccc21.Cl`: the relative growth is 0.976 (inactive).
In the case of `O=C(C[C@H]1C[C@H]2c3cc(NC(=O)Nc4ccc(C(F)(F)F)cc4)ccc3O[C@H]2[C@H](CO)O1)NCc1ccc(Cl)cc1` it was 0.973 (inactive); in that of `C[C@@H]1CN([C@@H](C)CO)C(=O)c2cc(NS(=O)(=O)c3ccc(Cl)cc3)ccc2O[C@@H](C)CCCCO[C@H]1CN(C)Cc1ccncc1`, 1.01 (inactive); in that of `O=C(Nc1cc(Cl)cc(Cl)c1O)c1c(O)c(Cl)cc(Cl)c1Cl`, 0.565 (inactive).
Regarding `CON=C(C(=O)NC1C(=O)N2C(C(=O)OC(C)OC(C)=O)=C(COC(N)=O)CSC12)c1ccco1` (stereo unspecified), the relative growth is 0.881 (inactive).
`COc1ccc(NC(=O)Nc2ccc3c(c2)C(=O)N([C@@H](C)CO)C[C@H](C)[C@H](CN(C)C(=O)Nc2ccc(OC)cc2)OCCCC[C@H](C)O3)cc1`: the relative growth is 0.996 (inactive).
As for `C[C@H](CO)N1C[C@H](C)[C@@H](CN(C)Cc2ccc(Oc3ccccc3)cc2)Oc2ccc(NC(=O)C3CC3)cc2C1=O`, the relative growth was 0.915 (inactive).
On to `Cc1ccc(S[C@]2(C(=O)NCCN3CCOCC3)CC(=O)N(C(C)C)[C@@H]2c2ccc(CO)cc2)cc1`, for which the relative growth is 1 (inactive).
For the compound `CN(Cc1ccccc1)C(=O)[C@H](Cc1ccc2ccccc2c1)NC(=O)[C@@H]1CCCN1C(=O)Nc1ccccc1[N+](=O)[O-]`, the relative growth is 1.04 (inactive).
In the case of `C[C@@H]1CN([C@H](C)CO)C(=O)c2cc(NS(=O)(=O)c3ccccc3)ccc2O[C@@H](C)CCCCO[C@H]1CN(C)Cc1ccc(C(=O)O)cc1` it was 1 (inactive); in that of `CC[N+](C)(CC)Cc1ccccc1`, 0.993 (inactive).
Then `CO[C@H]1/C=C\O[C@@]2(C)Oc3c(C)c(O)c4c(c3C2=O)[C@]2(C=C(NC(=O)/C(C)=C\C=C/[C@@H](C)[C@@H](O)[C@@H](C)[C@@H](O)[C@@H](C)[C@@H](OC(C)=O)[C@@H]1C)C4=O)OCC(=O)O2`, with 0.905 (inactive); and `COc1ccc2c(c1OC)C(=O)OC2C1c2c(cc3c(c2OC)OCO3)CCN1C.Cl` (stereo unspecified), with 0.0513 (active); and `O=C(C[C@H]1CC[C@H]2[C@@H](COC[C@@H](O)CN2S(=O)(=O)c2ccccc2)O1)N1CCOCC1`, with 0.964 (inactive).
Turning to `C[C@H]1CN([C@@H](C)CO)C(=O)Cc2cc(NC(=O)NC3CCCCC3)ccc2O[C@H]1CN(C)S(=O)(=O)c1cn(C)cn1`, the relative growth is 0.985 (inactive).
Take `C[C@H]1c2cccc(O)c2C(=O)C2=C(O)[C@]3(O)C(=O)[C@@H](C(N)=O)C(=O)[C@@H](N(C)C)[C@@H]3[C@@H](O)[C@@H]21`: the relative growth was 0.0376 (active).
On to `Nc1nc(C(=CCC(=O)O)C(=O)NC2C(=O)N3C(C(=O)O)=CCSC23)cs1` (stereo unspecified), for which the relative growth is 0.0485 (active).
Turning to `C=CCC[C@H](Cc1ccc(F)cc1)C(=O)O[C@@H](CNC(=O)[C@@H](CC=C)CC(=O)N(CCO)Cc1ccccc1)c1ccccc1`, the relative growth was 1.07 (inactive).
Consider `COc1ccc(CN(C)C[C@H]2OCCCC[C@H](C)Oc3ccc(NS(=O)(=O)c4ccc(C)cc4)cc3C(=O)N([C@H](C)CO)C[C@@H]2C)cc1`, for which the relative growth was 1 (inactive).
On to `CC1=C(C)C(=O)C(CCCCCCCCCC[P+](c2ccccc2)(c2ccccc2)c2ccccc2)=CC1=O`, for which the relative growth was 0.308 (inactive).
In the case of `O=C(NO)c1cn(-c2cccc(C(=O)N3CCC4(CC3)C(=O)NCN4c3ccccc3)c2)nn1` it was 0.0368 (active); in that of `COC1C=COC2(C)Oc3c(C)c(O)c4c(O)c(c(C=NN5CCN(C)CC5)c(O)c4c3C2=O)NC(=O)C(C)=CC=CC(C)C(O)C(C)C(O)C(C)C(OC(C)=O)C1C` (stereo unspecified), 0.0777 (active); in that of `Cc1ccc(S(=O)(=O)N[C@@H]2C=C[C@H](CC(=O)NCCN3CCCCC3)O[C@@H]2CO)cc1`, 1.01 (inactive).
As to `C[C@H]1CN([C@@H](C)CO)C(=O)c2cc(-c3ccc(C(=O)N(C)C)cc3)cnc2O[C@H]1CN(C)C(=O)c1ccncc1`, the relative growth is 0.964 (inactive).
For the compound `C[C@H](CO)N1C[C@H](C)[C@@H](CN(C)Cc2ccncc2)Oc2c(NS(=O)(=O)c3ccc(F)cc3)cccc2C1=O`, the relative growth is 1 (inactive).
Take `Nc1nc(=O)c2nc(Br)n([C@@H]3O[C@@H]4COP(=O)(O)O[C@H]4[C@H]3O)c2[nH]1`: the relative growth was 1.03 (inactive).
On to `CC1COc2c(C3(N)CC3)c(F)cc3c(=O)c(C(=O)O)cn1c23.CS(=O)(=O)O` (stereo unspecified), for which the relative growth was 0.0476 (active).
Consider `O=c1[nH]cc(N2CCCCC2)c(=O)[nH]1`, for which the relative growth is 1 (inactive).
Consider `Nc1ncn(C2OC(CO)C(O)C2O)c(=O)n1` (stereo unspecified), for which the relative growth was 0.05 (active).
Turning to `CON=C(C(=O)N[C@@H]1C(=O)N2C(C(=O)O)=C(CSc3nc(=O)c(O)nn3C)CS[C@H]12)c1csc(N)n1`, the relative growth is 0.0335 (active).
With `O=C(O)c1c(O)c2c([nH]c1=O)CCCC2`, the relative growth is 0.104 (active).
In the case of `CC1(C)S[C@H]2[C@@H](NC(=O)[C@@H](N)c3ccccc3)C(=O)N2[C@@H]1C(=O)O`, the relative growth is 1.01 (inactive).
In the case of `Cc1cc(-c2ccccc2)nc(-c2ccccc2)c1C` it was 0.937 (inactive).
In the case of `C[C@@H]1CN([C@@H](C)CO)C(=O)c2cc(C#Cc3ccc(F)cc3)cnc2O[C@@H]1CN(C)Cc1ccccn1` it was 0.995 (inactive); in that of `CC1=C(C(=O)O)N2C(=O)[C@@H](NC(=O)[C@@H](N)c3ccccc3)[C@H]2SC1`, 0.998 (inactive); in that of `C[C@@H]1CCCCO[C@H](CN(C)C(=O)Nc2ccc(C(F)(F)F)cc2)[C@@H](C)CN([C@@H](C)CO)C(=O)c2cc(NC(=O)c3ccncc3)ccc2O1`, 0.979 (inactive).
Then `NC(=O)N/N=C/c1ccc([N+](=O)[O-])o1`, with 0.0425 (active); and `CN1CCC[C@H]1CO`, with 0.919 (inactive).
As for `C[C@@H]1CN([C@@H](C)CO)C(=O)c2cccc(NC(=O)Nc3ccc(F)cc3)c2O[C@H]1CN(C)S(=O)(=O)c1cn(C)cn1`, the relative growth was 0.984 (inactive).
On to `Cc1noc(C)c1S(=O)(=O)Nc1ccc2c(c1)C(=O)N([C@H](C)CO)C[C@@H](C)[C@@H](CN(C)S(=O)(=O)c1cccs1)O2`, for which the relative growth is 0.998 (inactive).
For `CO/N=C1\CN(c2nc3c(cc2F)c(=O)c(C(=O)O)cn3C2CC2)C[C@@H]1CN`, the relative growth is 0.154 (active).
`O=C(C[C@H]1C[C@@H]2c3cc(NS(=O)(=O)c4ccc(F)cc4)ccc3O[C@@H]2[C@@H](CO)O1)NCc1ccccn1`: the relative growth was 1.01 (inactive).
As to `COc1ccc(S(=O)(=O)N(C)C[C@H]2Oc3c(NS(=O)(=O)c4c(C)noc4C)cccc3C(=O)N([C@H](C)CO)C[C@H]2C)cc1`, the relative growth was 0.997 (inactive).
With `COCCNC(=O)C[C@@H]1C[C@@H]2c3cc(NS(C)(=O)=O)ccc3O[C@@H]2[C@H](CO)O1`, the relative growth is 1 (inactive).
Then `C[C@@H]1CCCCO[C@H](CN(C)Cc2ccncc2)[C@H](C)CN([C@H](C)CO)C(=O)c2cc(NC(=O)Nc3ccccc3)ccc2O1`, with 0.834 (inactive); and `C[C@H]1CCCCO[C@@H](CN(C)S(=O)(=O)c2ccc(Cl)cc2)[C@@H](C)CN([C@@H](C)CO)C(=O)c2cc(NC(=O)NC3CCCCC3)ccc2O1`, with 1 (inactive).
For `C[C@@H]1CN([C@H](C)CO)C(=O)Cc2cc(NC(=O)Cc3cn(C)c4ccccc34)ccc2O[C@H]1CN(C)CC1CCCCC1`, the relative growth is 1.02 (inactive).
In the case of `CCCN1C[C@@H](C)[C@H](OC)CN(C)C(=O)c2ccc(NS(=O)(=O)c3cn(C)cn3)cc2OC[C@@H]1C`, the relative growth is 1 (inactive).
Consider `COC(=O)NN=Cc1c[n+]([O-])c2ccccc2[n+]1[O-]`, for which the relative growth was 0.574 (inactive).
Turning to `CC(Cc1cccc(C(F)(F)F)c1)NCCOC(=O)c1ccccc1.Cl` (stereo unspecified), the relative growth was 0.815 (inactive).
Take `CCCC#Cc1ccc2c(c1)O[C@@H](CN(C)C(=O)c1cnccn1)[C@@H](C)CN([C@H](C)CO)S2(=O)=O`: the relative growth was 0.971 (inactive).
Consider `CCCCCCCCCCCCC[N+](C)(C)Cc1ccccc1`, for which the relative growth was 0.0319 (active).
For the compound `Cn1nnnc1SCC1=C(C(=O)[O-])N2C(=O)C(NC(=O)C(OC=O)c3ccccc3)C2SC1.[Na+]` (stereo unspecified), the relative growth was 0.365 (inactive).
In the case of `O=C([O-])C1=C(CSc2nnnn2CS(=O)(=O)[O-])CSC2C(NC(=O)C(O)c3ccccc3)C(=O)N12.[Na+].[Na+]` (stereo unspecified), the relative growth is 0.044 (active).
For the compound `COc1nc(C)nc(Cl)c1NC1=NCCN1`, the relative growth is 1.03 (inactive).
As to `C[C@@H]1CCCCO[C@H](CN(C)Cc2ccccc2)[C@@H](C)CN([C@@H](C)CO)C(=O)c2cc(NS(=O)(=O)c3ccc(Cl)cc3)ccc2O1`, the relative growth is 0.981 (inactive).
